Common to all, as to experiment: NCI-60 one-dose screen, 48 h (100 = growth as untreated, 0 = no growth, -100 = all killed)
Conditions in all cases: 10 µM unless noted

Experiment [1] has as its system HT29 colon.
In experiment [2] the test system is SNB-75 CNS.
The subject of experiment [3] is SNB-19 CNS.
The test system of experiment [4] is U251 CNS.
The test system of experiment [5] is PC-3 prostate.
In experiment [6] the test system is SK-MEL-5 melanoma.
Experiment [7] concerns UACC-62 melanoma.
Experiment [8] concerns LOX IMVI melanoma.
The test system of experiment [9] is SK-MEL-28 melanoma.
In experiment [10] the test system is SK-MEL-2 melanoma.
Experiment [11] deals with EKVX NSCLC.
For experiment [12], the system named is SN12C renal.
The test system of experiment [13] is TK-10 renal.
Experiment [14] concerns ACHN renal.
Experiment [15] concerns CAKI-1 renal.
Experiment [16] concerns A498 renal.
For experiment [17], the system named is CCRF-CEM leukemia.
Experiment [18] deals with MOLT-4 leukemia.
Experiment [19] deals with UO-31 renal.

The values below come from PubChem BioAssay (NCI).

About 83,000 compounds went through this panel and 20% of them were active in at least one assay; those are over-represented in the sample as a whole.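 Cells were grown in 96-well plates and exposed to the test compound at a single concentration for 48 hours; results are reported as percent growth, with values below 10 considered active.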 Unmarked numbers belong to inactive results. Active and inactive are the calls of the source.

For the compound `CCOc1cccc(NC2=C(Br)C(=O)C(C)=C(C)C2=O)c1`, the growth in [1] is 107%; in experiment [2], 56.3%; in [3], 94%; in [4] it was 97.3%; in [5] it was 73.8%; in [6], 89%. For the same compound, the growth was 81.5% in experiment [7]; 26% in experiment [8]; 104% in experiment [9]; 95.5% in experiment [10]; 92.4% in experiment [11]; 85% in experiment [12]. Further, the growth in experiment [13] was 155%; in [14] it was 85.8%; in [15] it was 96%; in experiment [16], 109%; in experiment [17], 3.35% (active); in experiment [18] it was 2.57% (active).

Turning to `O=C1c2cccc3cccc(c23)C(=O)N1Nc1nc(NC2CCCCC2)nc(N2CCOCC2)n1`, the growth in experiment [1] is 107%; in [2], 88.9%; in [3] it was 91%; in experiment [4], 97.5%; in [5], 98.2%; in [6] it was 92.7%. Further, the growth was 89.1% in experiment [7]; 91.1% in experiment [8]; 101% in experiment [9]; 109% in experiment [10]; 90% in [11]; 93.9% in experiment [12]. The growth in experiment [19] is 69.1%; in [13], 129%; in experiment [14], 89.7%; in experiment [15], 76.5%; in experiment [16], 127%; in [17], 90.1%. For the same compound, the growth in experiment [18] was 90%.

Take `COc1cccc2c(=O)c3c(sc12)c(NCCCN)nc1ccccc13`: the growth in experiment [1] was -29.3% (active); in [2], 58.2%; in experiment [3], 51%; in [4], 39.5%; in experiment [5], 55.9%; in experiment [6], 85.9%. Also, the growth was 88.3% in [7]; -81.7% (active) in [8]; 91.4% in experiment [9]; 103% in [10]; 63.6% in [11]; 48.4% in experiment [12]. Also, the growth in experiment [19] was 27.7%; in experiment [13], 65.6%; in experiment [14], 29.4%; in experiment [15], 27.5%; in experiment [16], 25.2%; in experiment [17], 14.7%. In experiment [18], the growth was 8.43% (active).

`COc1cc(CCC[P+](c2ccccc2)(c2ccccc2)c2ccccc2)c(OC)c2c1OCO2`: the growth in [1] was 47.2%; in [2] it was 3.69% (active); in [3] it was 15.2%; in [4], 11.5%; in experiment [5], 14.4%; in [6], -48.9% (active). For the same compound, the growth is 0.576% (active) in [7]; 29.6% in [8]; 32.1% in [9]; -13.1% (active) in experiment [10]; 25.4% in experiment [11]; 29.6% in experiment [12]. In addition, the growth is 93.9% in experiment [19]; 12.1% in [13]; 94.1% in experiment [14]; 75.8% in experiment [15]; 41.5% in [16]; 37.8% in experiment [17]. The growth in [18] is 44.4%.

Turning to `c1cc2nc(-c3cn[nH]c3)c3c(c2cc1-c1cn[nH]c1)C1CCC3C1` (stereo not given), the growth in [1] was 81.8%; in experiment [2], -1.68% (active); in experiment [3], 78.9%; in experiment [4], 72%; in [5] it was 62.3%; in [6], 60.2%. Also, the growth in [7] is 59.6%; in [8], 69.1%; in experiment [9] it was 73.7%; in experiment [10], 92.4%; in [11], 46.3%; in experiment [12], 66%. In addition, the growth in [19] is 40.3%; in experiment [13] it was 97.4%; in experiment [14], 44.9%; in experiment [15], 28.3%; in experiment [16], -6.11% (active); in experiment [17], 69%. The growth in [18] is 63%.

`NC1=C(c2nn[nH]n2)C(c2ccccc2Cl)c2ccc3ccccc3c2O1` (stereo not given): the growth is 132% in experiment [1]; 56.7% in experiment [2]; 79.2% in experiment [3]; 77.8% in experiment [4]; 57.5% in [5]; 58% in experiment [6]. Further, the growth in [7] was 71.2%; in experiment [8] it was 77.8%; in experiment [9] it was 75.6%; in [10] it was 89.7%; in experiment [11], 90.7%; in experiment [12] it was 84%. Also, the growth in experiment [19] was 60%; in experiment [13] it was 74.9%; in experiment [14], 77.5%; in [17], 77.5%.

In the case of `Cc1nc(S(=O)(=O)c2ccccc2)c(S(=O)(=O)Cc2ccc([N+](=O)[O-])cc2)o1`, the growth in experiment [1] was 91.2%; in experiment [2], 72.9%; in [3], 92.5%; in experiment [4], 98.8%; in [5], 87.9%; in [6], 95.9%. Moreover, the growth is 79.8% in [7]; 103% in [9]; 89.2% in experiment [10]; 104% in experiment [11]; 89.9% in experiment [12]; 72.5% in experiment [19]. Also, the growth is 105% in experiment [13]; 87.6% in experiment [14]; 95.6% in experiment [15]; 81.8% in [16]; 90.7% in experiment [18].

For the compound `CCCCCCNC(=O)Oc1ccc(/C(=C(\C)c2ccc(Cl)cc2)c2ccc(OCCN3CCCCC3)cc2)cc1`, the growth in experiment [1] was -10.1% (active); in experiment [2] it was 59.5%; in [3], 68%; in experiment [4], 34.7%; in experiment [5], 29.6%; in [6] it was 25%. Also, the growth is 54.5% in [7]; 3.75% (active) in experiment [8]; 86.4% in experiment [10]; 52.8% in experiment [11]; 55.9% in experiment [12]; 32.6% in experiment [19]. Further, the growth in experiment [13] was 89.6%; in [14], 76.3%; in experiment [15], 63.8%; in [16], 76.1%; in experiment [17] it was 34%; in experiment [18] it was 10.9%.

As to `CN(C)CCS(=O)(=O)Nc1cc(-c2ccc3ncc(C#N)c(Nc4ccc(F)c(Cl)c4)c3c2)cnc1Cl`, the growth in experiment [1] was 5.5% (active); in [2], -21% (active); in [3] it was -67.2% (active); in experiment [4] it was -46.2% (active); in experiment [5], -43.5% (active); in experiment [6], -89.8% (active). In addition, the growth in experiment [7] was -77.2% (active); in experiment [8], -61.3% (active); in experiment [9], -31.5% (active); in experiment [10] it was -40.4% (active); in [11] it was -43.5% (active); in experiment [12] it was 0.75% (active). Moreover, the growth was -55.5% (active) in experiment [19]; -35.5% (active) in experiment [13]; 8.58% (active) in [14]; -42.3% (active) in [15]; -49.9% (active) in experiment [16]; 1.06% (active) in [17]. For the same compound, the growth in [18] is -25.9% (active).

For `N#Cc1cccc(NC(=O)c2cc(-c3ccc(F)cc3F)ccc2O)c1`, the growth in [1] was 104%; in experiment [2] it was 11.5%; in experiment [3] it was 13.7%; in [4] it was 13%; in experiment [5], 20.3%; in experiment [6], -98.5% (active). Moreover, the growth was 13.7% in experiment [7]; 13.2% in [8]; 25.6% in [9]; -6.68% (active) in experiment [10]; 89.4% in experiment [11]; 4.26% (active) in experiment [12]. Moreover, the growth in experiment [19] was -11.4% (active); in experiment [13] it was 21.9%; in experiment [14], 7.33% (active); in experiment [15] it was 3.62% (active); in experiment [16], -33.2% (active); in experiment [17], 27.4%. The growth in experiment [18] is 11.8%.

Consider `N#C/C(=C\c1cccc2cnccc12)n1nnc2cccc(F)c21`, for which the growth was 27.5% in experiment [1]; -5.04% (active) in experiment [2]; 80.7% in [3]; 78.9% in experiment [4]; 48.7% in [5]; 58.7% in experiment [6]. The growth is 36.5% in experiment [7]; 14.9% in experiment [8]; 37.1% in experiment [9]; 52.8% in [10]; 24.9% in experiment [11]; 17.7% in [12]. For the same compound, the growth in experiment [19] is 41.4%; in experiment [13] it was 34.4%; in experiment [14], 16.9%; in [15], 41.5%; in [16], 67.7%; in experiment [17], 17.6%. In experiment [18], the growth was 26.2%.

As for `COc1ccc2c(c1)c(-c1ccc(-c3cn(C)c4ccc(OC)cc34)o1)cn2C`, the growth is 72.7% in experiment [1]; 71.4% in experiment [2]; 33.3% in experiment [3]; 15% in experiment [4]; 3% (active) in experiment [5]; -2.83% (active) in [6]. Further, the growth in experiment [7] is 12.4%; in experiment [8] it was 53.2%; in [9], 83.6%; in experiment [11] it was 46.1%; in experiment [12], 75.8%; in experiment [19] it was -8.28% (active). Moreover, the growth was 83.3% in experiment [13]; 36.3% in [14]; 37.2% in experiment [15]; 85.3% in experiment [16]; 61.8% in experiment [17]; 63.5% in experiment [18].
